Source: PubChem (National Center for Advancing Translational Sciences (NCATS))
HT1080NT lethal – qHTS for induction of synthetic lethality in tumor cells producing 2HG: qHTS for the HT-1080-NT fibrosarcoma cell line | HT-1080-NT fibrosarcoma viability, CellTiter-Glo ATP luminescence, 48 h | Potency, µM (titrated, usually from 46.1 µM), usual class: cytotoxic | actives 1.6% (n = 360,000);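 also: NT is the 2HG producing partner of a matched IDH1 knockdown line; nearly all actives have a fitted effect of over 55% in size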
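Luminescent CellTiter-Glo readout after 48 hours of compound exposure at 37 degrees C defined viability of HT-1080-NT cells. Activity was normalized to DMSO wells and cell-free media wells; concentration-response curves were fitted and assigned curve classes.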
HT1080 IDH1KD tx – qHTS for induction of synthetic lethality in tumor cells producing 2HG: qHTS for the HT-1080-IDH1KD cell line; HT-1080 IDH1 knockdown viability, ATP luminescence, 48 h; Potency, µM (titrated, usually from 46.1 µM), usual class: cytotoxic; actives 2% (n = 360,000)
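Cytotoxicity counter-line: IDH1KD HT-1080, 48 h, CellTiter-Glo. Curves classed by r2, magnitude and activity.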
TDP1 cell noCPT – qHTS for Inhibitors of human tyrosyl-DNA phosphodiesterase 1 (TDP1): qHTS in cells in absence of CPT | AID 686978, 2013 | Potency, µM (series often up to 46.2 µM), usual class: inhibitors | actives 15% (n = 420,000) | DT40 Tdp1-/- hTDP1 cells, no CPT, ATP luminescence, 48 h; also: nearly all actives have a fitted effect of over 55% in size
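Compound effects on proliferation are scored in DT40 Tdp1-/-;hTDP1 cells in the absence of CPT. ATP levels (CellTiter-Glo luminescence) are recorded after a ≥48 hr, 37 °C incubation.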
IL1B secr inh – qHTS for Inhibitors of Inflammasome Signaling: IL-1-beta AlphaLISA Primary Screen; THP-1 LPS/ATP IL-1B secretion, AlphaLISA, 16 h; stronger effect = lower value; activity change, % at 57.5 µM; actives 4.7% (n = 360,000); in the data active = activity change below about -50%; inconclusive = mostly about -30% to -49%
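THP-1 cells pretreated 1 hr with compounds (up to 57.5 uM final), then stimulated with LPS (250 ng/mL final) plus ATP (1.25 mM final); secreted IL-1B measured by AlphaLISA after 16 hr, decreased signal indicating inhibition.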
TDP1 cell CPT – qHTS for Inhibitors of human tyrosyl-DNA phosphodiesterase 1 (TDP1): qHTS in cells in presence of CPT | chicken DT40 Tdp1-/-;hTDP1 cells + 20 nM CPT, ATP luminescence, 48 h | Potency, µM (top dose mostly 46.2 µM), hits mostly inhibitors | actives 12% (n = 420,000) | AID 686979, 2013; also: nearly all actives have a fitted effect of over 55% in size
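Chicken DT40 Tdp1-/- cells complemented with human TDP1, 400 cells/well, exposed to compounds plus 20 nM camptothecin for at least 48 h at 37 C; viability read as ATP content by CellTiter-Glo luminescence.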
ELG1 DNA repair – qHTS screen for small molecules that inhibit ELG1-dependent DNA repair in human embryonic kidney (HEK293T) cells expressing luciferase-tagged ELG1; HEK293T ELG1-luciferase reporter, luminescence, 16 h; DNA damage induced by 5-fluorouridine; Potency, µM (highest dose often 46.1 µM), actives largely listed as inhibitors; actives 2.3% (n = 330,000); also: nearly all actives have a fitted effect of over 55% in size
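Overnight (16 hr) co-exposure of 2,000 cells/well to 5-fluorouridine and compound at 37 °C preceded detection. Luciferase was quantified via ONE-Glo luminescence; loss of signal denotes inhibition.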
A number is an active result; i = inactive; ? = inconclusive; nt = no result shown; [ ] = another dose, or the depositor's remark. Hits are enriched below; roughly 19% of the tested compounds scored in any of these assays. Unless noted, calls follow the shape of the dose curve; as a rule, active = well fitted curve in the direction sought with a large enough effect; inconclusive = small, poorly fitted or top-dose-only effect, or another doubt; inactive = no such curve, though single readings can be large; an effect the other way counts as inactive or inconclusive.

SMILES | HT1080NT lethal | HT1080 IDH1KD tx | TDP1 cell noCPT | IL1B secr inh | TDP1 cell CPT | ELG1 DNA repair
Cc1ccc(OCC(=O)N2CCN(Cc3ccc(F)cc3)CC2)cc1 | nt | nt | i | nt | i | nt
COc1ccc(-n2c(-c3ccccc3F)nc3ccccc3c2=O)cc1 | i | i | 20.6µM | i | ? | nt
CCOC(=O)C(O)(c1ccc(N(CC)C(=O)COc2ccccc2)cc1)C(F)(F)F (configuration not stated) | i | i | ? | i | ? | i
CCOP(=O)(OCC)c1nc(-c2cccc3ccccc23)oc1NCCc1ccc(OC)cc1 | i | i | ? | -55 | ? | ?
CCOc1ccc2nc(NC(=O)c3cccn(Cc4ccc(C)cc4)c3=O)sc2c1 | nt | nt | i | nt | i | nt
COC(=O)C1=C(c2ccccc2OCc2ccccc2)C[C@@H]2CC[C@H]1N2C(=O)NCc1ccc(F)cc1 | i | ? | ? | ? | ? | i
CCOC(=O)C(O)(c1ccc(NC(=O)c2ccc(Cl)c(Cl)c2)cc1)C(F)(F)F (configuration not stated) | i | i | 16µM | i | ? | i
CC(=O)Oc1ccc(/C=C/c2cc(OC(C)=O)cc(OC(C)=O)c2)cc1 | nt | nt | 11.6µM | nt | ? | nt
O=C(c1ccco1)N1CCN(c2nc(C3CC3)nc3sc4c(c23)CCCC4)CC1 | ? | ? | ? | i | 25.9µM | ?
O=C1NC(=O)C(=Cc2ccc(Sc3ccccc3)o2)C(=O)N1 | 18.4µM | 13µM | 14.6µM | -99.6 | ? | ?
O=C1CC2OCC=C3CN4CC[C@]56c7ccccc7N1[C@H]5[C@H]2C3C[C@H]46 (some centres not stated) | nt | nt | i | nt | nt | nt
COC(=O)C1=C(c2ccccc2)C[C@@H]2CC[C@H]1N2C(=O)N1CCC(C)CC1 | i | i | 14.6µM | i | ? | nt
C/C=C1/CN2CC[C@]34C(=C(C=O)[C@@H]1C[C@H]23)Nc1c(O)cccc14 | nt | nt | i[9.04 µM] | nt | i[9.04 µM] | nt
[N-]=[N+]=NCc1cn2cccnc2n1 | i | i | i | i | i | i
CN1CC=C(/C=C/c2ccc(-c3ccccc3)cc2)CC1 | i | i | 11.6µM | ? | 14.6µM | ?
COc1cc(CN=Cc2c(O)n(Cc3ccccc3)c(=S)[nH]c2=O)cc(OC)c1 | i | i | i | i | i | ?
O=C(c1ccc2c(c1)ncn2C1CCCCC1)N1CCC2(CC1)OCCO2 | ? | ? | 4.61µM | i | 6.51µM | i
CCOP(=O)(c1ccccc1)c1nc(-c2ccc(F)cc2)oc1N1CCCCC1 (configuration not stated) | ? | ? | 21µM | ? | 13µM | i
CC(C)(C)c1ccc(OCC(=O)Nc2ccc(Cl)cc2C(=O)c2ccccc2)cc1 | nt | nt | i | nt | ? | nt
CCOC(=O)C1(CCc2ccccc2)CCN(Cc2csc(C(C)=O)c2)CC1 | ? | ? | ? | i | ? | i
CCOC1=C(N2CC2)C(=O)C(OCC)=C(N2CC2)C1=O | i | i | i | i | i | nt
O=C1NC(=O)C(=Cc2ccco2)C(=O)N1 | i | i | i | i | ? | nt
C[C@@]12CCC(Cl)C[C@H]1CCC1C2CC[C@]2(C)C(=O)CCC12 (some centres not stated) | nt | nt | i | nt | i | nt
COC(=O)C1=C(c2ccccc2)C[C@@H]2CC[C@H]1N2C(=O)N1CCOCC1 | i | i | ? | i | ? | nt
